The list is not random: actives were taken first. Their share in the collection is about 16%.
TDP1 block: qHTS Assay for Inhibitors of Tyrosyl-DNA Phosphodiesterase (TDP1); Tyrosyl-DNA phosphodiesterase 1 (Homo sapiens), Q9NUW8; recombinant TDP1, AlphaScreen DNA substrate cleavage; Potency, µM (top dose mostly 130 µM), for inactives: at the top dose activity change, negative = inhibition, actives largely listed as inhibitors; hit rate 0.28% among 350,000; AID 485290, 2010; note: potency is the fitted concentration of half-maximal effect; % is set by controls: 0 for no effect and ±100 for the full control effect; nearly all actives have a fitted effect of over 40% in size
Target sequence (Q9NUW8 whole entry, looked up): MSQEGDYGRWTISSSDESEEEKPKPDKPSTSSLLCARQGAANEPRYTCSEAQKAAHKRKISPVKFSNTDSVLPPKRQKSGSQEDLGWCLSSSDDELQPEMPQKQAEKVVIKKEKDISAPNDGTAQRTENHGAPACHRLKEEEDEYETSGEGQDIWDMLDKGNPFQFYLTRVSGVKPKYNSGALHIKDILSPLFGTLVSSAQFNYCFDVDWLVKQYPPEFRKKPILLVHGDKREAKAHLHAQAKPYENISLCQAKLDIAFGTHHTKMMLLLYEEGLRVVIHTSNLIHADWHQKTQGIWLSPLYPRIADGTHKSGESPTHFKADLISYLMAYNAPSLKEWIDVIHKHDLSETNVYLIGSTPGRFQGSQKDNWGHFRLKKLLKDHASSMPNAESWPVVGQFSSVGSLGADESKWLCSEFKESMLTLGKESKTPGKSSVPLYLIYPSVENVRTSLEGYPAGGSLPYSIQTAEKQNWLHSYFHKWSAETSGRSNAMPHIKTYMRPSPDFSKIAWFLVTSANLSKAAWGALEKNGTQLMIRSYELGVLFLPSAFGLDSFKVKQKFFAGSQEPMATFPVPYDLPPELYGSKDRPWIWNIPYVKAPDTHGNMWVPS
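Enzyme-compound mixtures sat 15 min at room temperature, followed by a 5 min reaction with 15 nM final substrate and 10 min with AlphaScreen beads. Recombinant human Tdp1 was used at 1 nM final.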
miR-21 reporter: qHTS Assay for Modulators of miRNAs and/orActivators of miR-21; HeLa miR-21 FLuc reporter, luciferase, 48 h; Potency, µM (series often up to 38.3 µM), for inactives: at the top dose activity change, positive = activation, hits mostly activators; 340,000 tested, under 10 active; AID 2288, 2010;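 note: % of control where 0% means no effect; miR-21 action dims this reporter so a rising signal means less miR-21 action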
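HeLa cells endogenously expressing miR-21, stably carrying CMV-driven firefly luciferase with a downstream miR-21 binding site, 2000 cells/well. Titrations up to approximately 40 uM, 48 hours; luciferase luminescence read.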
TDP1 cell noCPT: qHTS for Inhibitors of human tyrosyl-DNA phosphodiesterase 1 (TDP1): qHTS in cells in absence of CPT; hit rate 15% among 420,000; Potency, µM (top dose mostly 46.2 µM), inactives show at the highest dose activity change, negative = growth inhibition, most hits filed as inhibitors; DT40 Tdp1-/- hTDP1 cells, no CPT, ATP luminescence, 48 h; note: potency is the fitted concentration of half-maximal effect; % is set by controls: 0 for no effect and ±100 for the full control effect; nearly all actives have a fitted effect of over 55% in size
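Compound effects on proliferation are scored in DT40 Tdp1-/-;hTDP1 cells in the absence of CPT. ATP levels (CellTiter-Glo luminescence) are recorded after a ≥48 hr, 37 °C incubation.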
uPA generation: qHTS for Inhibitors of Cell Surface uPA Generation; cell surface uPA generation assay, qHTS; Potency, µM (highest dose often 38.3 µM), for inactives: top-dose activity change, negative = inhibition, most hits filed as inhibitors; hit rate 0.31% among 330,000; AID 540303, 2011; active = well fitted inhibition curve with a large enough effect; inconclusive = small, poorly fitted or top-dose-only effect; inactive = no such curve, though single readings can be large or run the other way; tested in mouse RAW 264.7 cells; note: potency is the fitted concentration of half-maximal effect; % is set by controls: 0 for no effect and ±100 for the full control effect; nearly all actives have a fitted effect of over 55% in size
DT40 TDP1 CPT: qHTS for Inhibitors of human tyrosyl-DNA phosphodiesterase 1 (TDP1): qHTS in cells in presence of CPT; chicken DT40 Tdp1-/-;hTDP1 cells + 20 nM CPT, ATP luminescence, 48 h; Potency, µM (series often up to 46.2 µM), for inactives: at the highest dose activity change, negative = growth inhibition, hits mostly inhibitors; hit rate 12% among 420,000; AID 686979, 2013; note: potency is the fitted concentration of half-maximal effect; % is set by controls: 0 for no effect and ±100 for the full control effect; nearly all actives have a fitted effect of over 55% in size
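Chicken DT40 Tdp1-/- cells complemented with human TDP1, 400 cells/well, exposed to compounds plus 20 nM camptothecin for at least 48 h at 37 C; viability read as ATP content by CellTiter-Glo luminescence.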
Active calls of the source: *; ? = inconclusive; / = not tested or not shown; [ ] = another dose, or the depositor's remark. Unless noted, calls come from the whole dose curve; as a rule, active = well fitted curve in the direction sought with a large enough effect; inconclusive = small, poorly fitted or top-dose-only effect, or another doubt; inactive = no such curve, though single readings can be large; an effect the other way counts as inactive or inconclusive.

SMILES	TDP1 block	miR-21 reporter	TDP1 cell noCPT	uPA generation	DT40 TDP1 CPT
Cc1ccc(S(=O)(=O)Nc2cc(Cl)c(O)c3ncccc23)cc1	5%	20%	5.2µM*	-9%	2.3µM*
CCCCN1C(=O)C(O)(c2c(C)[nH]c3ccccc23)c2ccccc21 (configuration not stated)	5%	0%	5.8µM*	/	5.8µM*
Cc1ccccc1-n1c(SC(C)C(N)=O)nnc1-c1cccnc1 (configuration not stated)	4%	2%	-8%	11%	-6%
CCCCCc1c(-c2ccccc2)ncn1CCc1ccccc1OC	/	/	15µM*	/	23µM*
COc1cccc(C2Nc3c(F)cc(Br)cc3C3C=CCC32)c1OC (configuration not stated)	8%	0%	18µM*	-1%	16µM*
Cc1ccccc1CN1CCCOCCS1(=O)=O	/	3%	?	5%	-2%
CC1Cc2ccccc2N1C(=O)COC(=O)c1cccc(Br)c1 (configuration not stated)	-6%	/	18%	1%	-18%
Cc1ncc2c(c1CNC(=O)/C=C/c1cccs1)CCN(C(=O)C1CCCO1)C2 (configuration not stated)	/	/	15%	/	-2%[9.04 µM]
CC(C)CNC(=O)c1oc2ccccc2c1COc1ccccc1	-3%	-7%	?	0%	-25%
Fc1ccc2nc(Nc3nc4cc5c(cc4s3)OCCO5)sc2c1	8%	-48%	?	4%	16µM*
Cc1cc(C)c(-c2n[nH]c3c2C(c2ccccc2F)N(Cc2ccco2)C3=O)c(O)c1 (configuration not stated)	9%	-2%	21µM*	/	21µM*
O=c1c2cc(Cl)ccc2[nH]c(=S)n1Cc1ccco1	8%	-1%	?	/	?
COc1cc(C(=O)Oc2c(CN3CCOCC3)cc(Cl)c3cccnc23)cc(OC)c1OC	7%	?	5.2µM*	?	2.6µM*
Cc1ccc(SCCC(=O)N/N=C/c2ccccc2O)cc1	3%	14%	1.3µM*	-4%	0.65µM*
O=C(Nc1ccc2oc(-c3ccccc3)nc2c1)c1ccc2c(c1)OCCO2	6%	-1%	16µM*	/	23µM*
Cc1ccc(Cn2nnnc2CN2CCC(c3nc4ccc(Cl)cc4[nH]3)CC2)cc1	5%	23%	2.3µM*	-11%	2.6µM*
CSc1cc(C)nc(NC(C)=O)n1	2%	0%	0%	3%	-2%
CC(CSc1nc2ccccc2s1)Cn1c(N2CCCC2)nc2c1c(=O)[nH]c(=O)n2C (configuration not stated)	8%	-17%	16µM*	-2%	?
Cc1cc(NC(=O)c2ccc(-c3ccccc3[N+](=O)[O-])o2)no1	1%	/	?	-15%	?
CCOc1ccc(Nc2nnc(SCc3nc4ccccc4c(=O)[nH]3)s2)cc1	/	-13%	18µM*	-5%	18µM*
CCN(CC)c1ccc2c(C)c(CN3CCOCC3)c(=O)oc2c1	-7%	-11%	?	0%	?
O=C(NCc1ccncc1)C1Cc2c(-c3ccccc3Oc3ccccc3)ccnc2O1 (configuration not stated)	/	/	16µM*	/	13µM*
C[C@@H](NC(=O)Cn1cnc2c(OCc3ccccc3)ncnc21)c1cccc2ccccc12	-6%	/	?	9%	?
Cc1cccc(C(=O)Oc2ccc(/C=N/NC(=O)c3cc(O)cc(O)c3)cc2)c1	/	-10%	-20%	3%	-20%
COc1ccc(S(=O)(=O)N2CCCCC2c2cc(C(=O)Nc3ccc4c(c3)OCO4)no2)cc1 (configuration not stated)	/	/	15µM*	/	18µM*
SMILES	TDP1 block	miR-21 reporter	TDP1 cell noCPT	uPA generation	DT40 TDP1 CPT
O=C1C(Nc2cccc(O)c2)=C(N2CCCCC2)C(=O)c2ccccc21	7%	8%	7.3µM*	12%	8.2µM*
CCn1ncc(N(C)N)c(Cl)c1=O	3%	-19%	-6%	4%	-2%
CCOC(=O)[C@@H](C)NS(=O)(=O)N(Cc1ccccc1)[C@H](C(=O)OC)C(C)C	0%	/	?	2%	?
CCCN(CCC)C(=O)CSc1nc2n[nH]c(C)c2c(=N)n1-c1ccc(OCC)cc1	1%	21%	?	-13%	?
CC(=O)c1ccc(C2CC(OCCF)=CC(=O)O2)cc1 (configuration not stated)	/	/	-9%	/	1%
CC(=O)N/N=C\c1ccccc1OC/C=C/c1ccccc1	5%	-56%	?	-3%	16µM*
CC1CCN(C(=O)c2ccc3c(c2)NC(=O)/C(=C/c2ccccc2)S3)CC1	4%	-2%	-21%	6%	?
COc1ccc(S(=O)(=O)N2CCCCCC2)cc1C(=O)N(C)CC(=O)Nc1c(Cl)cccc1Cl	-4%	/	?	-3%	?
CCOC(=O)C1CCN(C(=O)c2ccc3c(=O)n4nc(Nc5cc(C)ccc5C)sc4nc3c2)CC1	7%	21%	18µM*	-6%	9.2µM*
OCCNCc1ccc(OCc2ccc(Cl)cc2Cl)cc1	-5%	-20%	18µM*	-6%	18µM*
CCC(C)[C@H]1CN=C(N)N1CCc1cc(C(F)(F)F)cc(C(F)(F)F)c1 (some centres not stated)	-1%	19%	4.6µM*	2%	3.3µM*
CC1=NN(c2ccccc2)C(=O)C1N=Nc1ccc(N)cc1 (configuration not stated)	13%	-9%	10µM*	-11%	15µM*
Cc1ccn2cc(CCNC(=O)CC(C)(C)C)nc2c1	2%	-13%	-2%	4%	5%
CCCSc1nc2sc3c(c2c(=O)n1Cc1ccccc1)CC(C)(CC)OC3 (configuration not stated)	-1%[12.3 µM]	-5%	12µM*	/	18µM*
CCOc1ccc(-c2nc3c(C#N)c[nH]n3c2NC2CCCCC2)cc1	11%	5%	7.3µM*	/	8.2µM*
COc1ccc(S(=O)(=O)N2CCCCCC2)cc1C(=O)N(C)CC(=O)Nc1ccccc1Cl	/	/	21µM*	7%	?
C/C=C\C(=O)Nc1cccc(C2=NOC3(C2)C[C@@H](C(N)=O)N(C(=O)c2ccc(OC)cc2)C3)c1 (some centres not stated)	5%	1%	1%	8%	-1%
Clc1ccccc1-c1csc(Nc2cccnc2)n1	5%	-28%	-9%	5%	4%
Clc1ccc(/C=N/Nc2ncnc3ccccc23)cc1Cl	8%	-31%	21µM*	-3%	21µM*

High-throughput results from PubChem BioAssay.
